Screening data (PubChem BioAssay)
A selection: hits, their analogues and other compounds. The true share with any hit is near 2.4%.
D2 PAM-1: human D2 receptor positive allosteric modulation; hit rate 0.23% among 360,000; P14416; DiscoveRx D2 beta-arrestin cells, luminescence, 90 min; 100% = 57 uM dopamine signal; AID 624464; potentiation, % (test concentration not listed); in the data active = potentiation above about 50%
Target sequence (P14416 whole entry, looked up): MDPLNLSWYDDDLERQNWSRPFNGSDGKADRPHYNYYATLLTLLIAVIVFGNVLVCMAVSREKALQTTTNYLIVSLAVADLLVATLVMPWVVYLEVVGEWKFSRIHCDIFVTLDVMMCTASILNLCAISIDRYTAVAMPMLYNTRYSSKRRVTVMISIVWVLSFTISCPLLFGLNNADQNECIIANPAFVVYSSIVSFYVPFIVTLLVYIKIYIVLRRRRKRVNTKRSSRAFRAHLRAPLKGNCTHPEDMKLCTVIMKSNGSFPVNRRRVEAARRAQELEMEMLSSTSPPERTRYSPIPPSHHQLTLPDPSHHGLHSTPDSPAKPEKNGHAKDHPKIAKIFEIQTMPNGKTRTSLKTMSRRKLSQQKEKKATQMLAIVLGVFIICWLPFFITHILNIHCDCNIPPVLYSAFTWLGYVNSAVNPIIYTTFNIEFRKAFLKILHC
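D2 cells co-treated with compound plus 50 nM dopamine (EC20) for 90 min at 37 deg C to detect potentiation. Beta-arrestin recruitment was read as enzyme-fragment luminescence after 1 h at ambient temperature. Full response was set by 57 uM dopamine.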
D2 antag: antagonizes the human D2 dopamine receptor. P14416. HEK293 TREx D2 cells, calcium flux, dopamine EC80. inhibition, % at 10 µM. hit rate 2% among 340,000; in the data active = inhibition above about 30%; inactive = below that, where a call was filed; also: 0% is about no effect
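Compounds are added to dye-loaded, induced HEK293 T-REx cells coupled to calcium release via D2; after a 3 min kinetic read an EC80 dopamine stimulus is given and fluorescence is recorded for 3 more min.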
D2 ag-1: agonists of human D2 dopamine receptor (beta-arrestin) | P14416 | DiscoveRx PathHunter D2 beta-arrestin, luminescence, 90 min; 100% = 57 uM dopamine signal | activation, % (no concentration beside the values) | hit rate 0.084% among 360,000; in the data active = activation above about 40%
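DiscoveRx PathHunter D2 beta-arrestin cells (2,100/well) attached overnight, then compound-stimulated 90 min at 37 C in HBSS/10 mM HEPES/0.1% Tween-20 buffer; beta-galactosidase complementation read by luminescence after 1 h at ambient temperature. Dopamine 57 uM final (EC100) as control.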
D2 PAM-2: positive allosteric modulators of human D2 dopamine receptor. P14416. HEK293 T-REx D2, calcium flux, EC20 dopamine potentiation. potentiation, % at 10 µM. hit rate 0.34% among 340,000;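 active = potentiation over 3 SD above the plate norm, cut at about 30% in these data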; also: 0% is about no effect
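Calcium flux readout, no-wash dye, 1 read/s. Inducible HEK293 Trex D2 line, overnight 30 C. Compound alone 180 s (agonist flags), then EC20 dopamine, another 180 s to score potentiation.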
D2 ag-2: D2 dopamine receptor (human) agonism; AID 485358; activation, % at 2 µM; P14416; HEK293 T-REx D2 cells, calcium flux agonist mode; hit rate 0.53% among 340,000;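 active = activation over 3 SD above normal in the single-dose calcium agonist read, cut at about 30% in these data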; also: 0% is about no effect
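Tetracycline-induced HEK293 Trex cells with D2 receptor force-coupled to calcium signaling, plated overnight at 30 C and loaded with no-wash calcium dye. Calcium flux read kinetically for 180 s after compound addition; responses flag agonists.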
An asterisk follows results filed as active; ! = not active in a repeat.

CCOc1ccc(NC(=O)[C@@H](NC(=O)c2ccco2)C(C)C)cc1 was read as D2 PAM-1 -10, D2 antag 39*, D2 ag-1 -4, D2 PAM-2 2 and D2 ag-2 2.
`O=C(CC1CCCCC1)Nc1ccc(-c2ccc3nncn3n2)cc1` gave D2 PAM-1 -2, D2 antag 11, D2 ag-1 -2, D2 PAM-2 43* and D2 ag-2 0.
`Cc1cccc(Cc2c(C)nc3nc(SCc4ccccc4C)nn3c2C)c1` gave D2 PAM-2 13 and D2 ag-2 0.
Screening O=C(Cn1c(=O)n(-c2ccccc2)c(=O)c2ccc(C(=O)NCc3ccc4c(c3)OCO4)cc21)Nc1ccc(Br)cc1F returned D2 PAM-2 -3 and D2 ag-2 1.
`CCOc1ccc(C(=O)Oc2cc(C)[nH]c(=O)c2[N+](=O)[O-])cc1` gave D2 PAM-1 -2, D2 antag 15, D2 ag-1 -3, D2 PAM-2 6 and D2 ag-2 0.
For Fc1ccc(NC(=S)NCCc2ccc(Cl)cc2)cc1 the results were D2 PAM-1 -15, D2 antag 32*, D2 ag-1 -1, D2 PAM-2 -2 and D2 ag-2 -1.
`Nc1c(C(=O)c2cccs2)oc2ccccc12` gave D2 PAM-1 -6, D2 antag -10, D2 ag-1 -2, D2 PAM-2 -6 and D2 ag-2 0.
For COCCNC(=O)C(c1ccc(C)o1)N(C(=O)C(=O)NC1CCCCC1)c1ccc(F)cc1 (stereo not drawn) the results were D2 PAM-1 1, D2 antag -6, D2 ag-1 0, D2 PAM-2 34* and D2 ag-2 -1.
For CC[C@H](C)C(=O)O[C@H]1CCC=C2C=C[C@H](C)[C@H](CC[C@@H]3C[C@@H](O)CC(=O)O3)[C@H]21 the results were D2 PAM-1 -10, D2 antag 38*!, D2 ag-1 2, D2 PAM-2 -6 and D2 ag-2 2.
Screening O=[N+]([O-])c1ccc(OCCN2CCNCC2)cc1 returned D2 PAM-1 -7, D2 antag 32*, D2 ag-1 -2, D2 PAM-2 -3 and D2 ag-2 1.
Screening O=C(Nc1ccccc1)Nc1cccc(NC(=O)Nc2ccccc2)c1F returned D2 PAM-1 0, D2 antag -29, D2 ag-1 1, D2 PAM-2 0 and D2 ag-2 0.
`CCN(CC)CCN(Cc1cc2cc3c(cc2[nH]c1=O)OCCO3)C(=S)NCC1CCCO1` (stereo not drawn) gave D2 PAM-1 -5, D2 antag -14, D2 ag-1 -2, D2 PAM-2 -6 and D2 ag-2 2.
`Cc1cc(C)nc(SCCCNCc2ccc(Br)cc2)n1` gave D2 PAM-1 -8, D2 antag 59*, D2 ag-1 -2, D2 PAM-2 -29 and D2 ag-2 1.
For COc1ccc(C(=O)C(C)OC(=O)c2sc(C)nc2C)cc1 (stereo not drawn) the results were D2 PAM-1 -2, D2 antag 31*, D2 ag-1 2, D2 PAM-2 23 and D2 ag-2 0.
`O=C(CCCN1C(=O)C(=Cc2ccc3c(c2)OCO3)SC1=S)Nc1ccc(C(=O)O)c(O)c1` gave D2 PAM-1 -4 and D2 ag-1 -9.
For C=CCN(C(=O)c1csnn1)C(C(=O)NCc1ccc(F)cc1)c1ccccc1 (stereo not drawn) the results were D2 PAM-1 -1, D2 antag 52*, D2 ag-1 0, D2 PAM-2 19 and D2 ag-2 0.
Screening CCc1ccccc1NC(=O)NC1CC2CCC(C1)N2Cc1ccco1 (stereo not drawn) returned D2 PAM-1 -33, D2 antag 32*, D2 ag-1 -4, D2 PAM-2 -25 and D2 ag-2 0.
CCOc1ccc(NC(=O)CN(c2ccc(OC)c(OC)c2)S(=O)(=O)c2ccc(C)cc2)cc1 was read as D2 PAM-1 -5, D2 antag 55*, D2 ag-1 -6, D2 PAM-2 4 and D2 ag-2 1.
CCOC(=O)c1c(O)cc(C)cc1Nc1ccccc1 was read as D2 PAM-1 -4, D2 antag 32*, D2 ag-1 -1, D2 PAM-2 4 and D2 ag-2 2.
For Cc1cc(C)n(CCCNC(=O)C2CCC(=O)N(CCc3ccc(Cl)cc3)C2)n1 (stereo not drawn) the results were D2 PAM-1 -8, D2 antag -1, D2 ag-1 -2, D2 PAM-2 6 and D2 ag-2 0.
O=C(COc1ccccc1)NCC(c1ccco1)N1CCN(c2ccccc2F)CC1 (stereo not drawn) was read as D2 PAM-1 -5, D2 antag 0, D2 ag-1 inconclusive, D2 PAM-2 -5 and D2 ag-2 34*.
Cc1cc(Cl)ccc1NC(=O)C1CCN(S(=O)(=O)c2ccc3[nH]c(=O)ccc3c2)CC1 was read as D2 PAM-2 10.
Screening CCCCOC(=O)/C(=C/C=C/c1ccccc1)NC(=O)c1ccccc1 returned D2 PAM-1 -9, D2 antag 11, D2 ag-1 0 and D2 ag-2 0.
Screening Cn1c2ccccc2c(=O)c2c(=O)n(Cc3ccco3)c(-c3ccc(F)cc3)nc21 returned D2 PAM-1 -7, D2 antag -7, D2 ag-1 -4, D2 PAM-2 9 and D2 ag-2 -1.
`CCOc1ccccc1-c1cncc(NC)n1` gave D2 PAM-1 -9 and D2 ag-1 -5.
For CCOC(=O)c1nc(Nc2ccccc2CC)c2ccccc2n1 the results were D2 PAM-1 1, D2 antag 33*, D2 ag-1 0, D2 PAM-2 -7 and D2 ag-2 0.
`Cc1ccnc(NC(NC(=O)C(C)C)(C(F)(F)F)C(F)(F)F)c1` gave D2 PAM-1 -9, D2 antag 32*, D2 ag-1 -2, D2 PAM-2 4 and D2 ag-2 0.
For CCOC(=O)C1CCCN(CC(O)COc2ccccc2C(C)=O)C1 (stereo not drawn) the results were D2 PAM-1 -14, D2 antag -9, D2 ag-1 -1, D2 PAM-2 -22 and D2 ag-2 -1.
O=c1c(-c2cc(-c3ccccc3)nc3c2COc2ccc(Cl)cc2-3)coc2ccccc12 was read as D2 PAM-2 -5 and D2 ag-2 -1.
O=C(CCNC(=O)c1ccc([N+](=O)[O-])cc1)NC1CCCc2ccccc21 (stereo not drawn) was read as D2 PAM-1 4, D2 antag 32*, D2 ag-1 0, D2 PAM-2 -21 and D2 ag-2 0.
For CCc1ccccc1NC(=O)CC1NCCNC1=O (stereo not drawn) the results were D2 PAM-2 -5 and D2 ag-2 1.
Cc1ccc(C)c2[nH]c(=O)c(CN(Cc3cccs3)C(=S)NCc3ccco3)cc12 was read as D2 PAM-1 -8, D2 antag 53*, D2 ag-1 0, D2 PAM-2 6 and D2 ag-2 2.
CCN1CCN(Cc2ccc(OCc3ccccc3)cc2)CC1 was read as D2 PAM-1 -11, D2 antag -13, D2 ag-1 -3, D2 PAM-2 32* and D2 ag-2 -2.
`O=C1COc2ccc(C(=O)COC(=O)c3ccc(Cl)cc3[N+](=O)[O-])cc2N1` gave D2 PAM-1 52*, D2 antag 9, D2 ag-1 inconclusive, D2 PAM-2 -1 and D2 ag-2 0.
For Cc1c(Cl)cccc1NC(=O)CSc1nc(=O)n(Cc2ccco2)c2c1CCC2 the results were D2 PAM-2 19 and D2 ag-2 0.
